This passage reports max activity results from PubChem BioAssay AID651717 (Broad Institute, 2012).

Structures are written as SMILES. The campaign covered roughly 1,200 compounds. About 950 (79%) were called active. The set was probably picked from earlier hits. Only a sample is shown. Potency and affinity values are given separately. A number with no mark means an inactive call.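 The calls were made as follows: active = signal rises and fitted curve reaches 40% activity at or below the top valid tested dose, in every replicate test; inconclusive = replicate tests give mixed calls; inactive = the rest, including activity in the opposite direction.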

The experiment is described as follows: compounds raising Bmi1 reporter signal – mouse embryonic stem cells, luciferase, cherry-pick, esBAF inhibitor project, dose response (AID 651717).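 Also: luciferase knocked into Bmi1 locus with EF-1a renilla as cell number control; rising ratio signals esBAF inhibition which derepresses Bmi1.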 The note with it: mESC Bmi1-luciferase reporter, firefly/renilla ratio, 24 h, hits give high values; at 35 µM unless noted.
`O=C(O)C/C(=C\c1cc(Br)cs1)c1nc2ccccc2o1`: the max activity is 31.8%.
For the compound `Cc1cccc(N2CCN(C(=O)c3ccc4nc(N5CCCCC5)sc4c3)CC2)c1C`, the max activity was -28.5%.
In the case of `O=C(CSc1nnc(Nc2ccccc2F)s1)Nc1cccc(S(=O)(=O)N2CCCCC2)c1` it was 20.6% [at 16 µM]; in that of `C[C@H](CO)N1C[C@H](C)[C@@H](CN(C)Cc2ccncc2)Oc2c(NC(=O)Nc3ccc4c(c3)OCO4)cccc2C1=O`, 39.5% [at 0.26 µM].
Under `O=C1CCC[C@@H]2C[C@@]3(C[C@@H]4CCN1[C@H]24)Nc1cc(Cl)c(Cl)cc1NC3=NCc1ccccc1` stands 15.2% [at 4.2 µM]; under `CCCCC(=O)c1c(O)c2ccccc2oc1=O`, 28.9%.
Under `O=C(Nc1ccc(F)c(Cl)c1)c1ccccc1NC(=O)C1CCCCC1C(=O)O` (configuration not stated) stands 26.5%; under `O=C(O)CCN1C(=O)/C(=C\c2cccc(OCC(=O)Nc3ccc(Cl)cc3)c2)SC1=S`, 38%; under `O=S(=O)(/N=C(/Nc1nc2ccccc2s1)c1ccccc1)c1ccccc1`, 34.6% [at 16 µM].
For `Clc1ccc(CSc2ncn(-c3ccccc3)n2)cc1`, the max activity was 27%.
In the case of `Cc1cc(C)n2nc(SCc3nnc(SCc4ccccc4C)s3)nc2n1`, the max activity is 26.5%.
Under `CN(C)Cc1c(O)ccc2c(=O)c(-c3ccc(Cl)cc3)coc12` stands 24.4%; under `C[C@H](CO)N1C[C@H](C)[C@@H](CN(C)C(=O)Nc2ccc3c(c2)OCO3)Oc2c(NS(=O)(=O)c3cn(C)cn3)cccc2C1=O`, 30.6%.
In the case of `COc1ccc2c(c1OC)C(=O)OC2Nc1nc(-c2cc3cc([N+](=O)[O-])ccc3oc2=O)cs1` (configuration not stated) it was 38.4%; in that of `O=C(NN=C1CCCC1)c1ccccc1O`, 17.2% [at 4.2 µM]; in that of `CCOc1ccc(/C=N/NC(=O)c2ccccc2O)cc1CN1CC2CC(C1)c1cccc(=O)n1C2` (configuration not stated), 21.1% [at 16 µM].
In the case of `C[C@H](CO)N1C[C@H](C)[C@H](CN(C)C(=O)Nc2ccccc2)OCCCC[C@H](C)Oc2ccc(NC(=O)Nc3ccc4c(c3)OCO4)cc2C1=O` it was -15.5% [at 0.26 µM].
Consider `COc1ccc(-c2noc(C3CCCN(C(=O)Nc4ccccc4)C3)n2)cc1` (configuration not stated), for which the max activity is 16.1%.
Under `C[C@H]1CN([C@@H](C)CO)C(=O)c2cc(NC(=O)Cc3ccccc3)ccc2O[C@H]1CN(C)C(=O)Nc1ccc2c(c1)OCO2` stands 21% [at 0.5 µM].
Under `CN(C)c1ccc(C(=O)Nc2cccc(S(=O)(=O)NC3=NCCCCC3)c2)cc1` stands 11.6% [at 16 µM]; under `CCOC(=O)C1CCN(Cc2nc3ccc([N+](=O)[O-])cc3c(=O)n2-c2ccc(OC)cc2OC)CC1`, 8.71% [at 4.2 µM].
Under `COc1ccc(CCC(=O)N/N=C/c2ccc3c(c2)OCO3)cc1` stands 7.2%; under `O=C(Nc1cccc(F)c1)Nc1cccc(Cl)c1`, 39.5% [at 16 µM].
With `COc1ccc(NC(=O)Nc2cccc3c2O[C@@H](CN(C)C(=O)Nc2cccc4ccccc24)[C@H](C)CN([C@@H](C)CO)C3=O)cc1`, the max activity is 22.8%.
In the case of `C[C@H]1CN([C@@H](C)CO)C(=O)c2cc(NS(=O)(=O)c3ccc(F)cc3)ccc2O[C@@H]1CN(C)C(=O)Nc1ccc2c(c1)OCO2` it was 3.44% [at 4.2 µM].
Under `C[C@H](CO)N1C[C@H](C)[C@H](CN(C)C(=O)NC2CCCCC2)OCCCC[C@H](C)Oc2ccc(NC(=O)Nc3ccc4c(c3)OCO4)cc2C1=O` stands 27%.
In the case of `C[C@H]1CCCCO[C@H](CN(C)C(=O)NC2CCCCC2)[C@@H](C)CN([C@@H](C)CO)C(=O)c2cc(NC(=O)Nc3ccc4c(c3)OCO4)ccc2O1` it was 10.1%.
In the case of `Cc1c(Cl)cccc1N1C(=O)CC(N(O)c2ccccc2)C1=O` (configuration not stated), the max activity is 13.3%.
On to `Cc1ccc(S(=O)(=O)Nc2cccc3c2O[C@H](CN(C)C(=O)Nc2ccc4c(c2)OCO4)[C@@H](C)CN([C@H](C)CO)C3=O)cc1`, for which the max activity was -41% [at 16 µM].
In the case of `O=C(OCc1ccccc1)N1CCC2CC1c1ccc(/C=C/CCCCl)cc12` (configuration not stated) it was -25.2% [at 16 µM]; in that of `C[C@@H]1CN([C@@H](C)CO)C(=O)c2cccc(NC(=O)Nc3ccccc3)c2O[C@H]1CN(C)C(=O)Nc1ccc2c(c1)OCO2`, -14.4%.
In the case of `C[C@H]1CN([C@@H](C)CO)C(=O)c2cccc(NC(=O)Nc3ccccc3)c2O[C@@H]1CN(C)C(=O)Nc1ccc2c(c1)OCO2` it was -6.52%; in that of `Cc1ccc(S(=O)(=O)Nc2cccc3c2O[C@@H](CN(C)C(=O)Nc2ccc4c(c2)OCO4)[C@H](C)CN([C@@H](C)CO)C3=O)cc1`, -16.1%; in that of `CO[C@@H]1CN(C)C(=O)c2ccc(NC(=O)Nc3cccc(F)c3)cc2OC[C@@H](C)N(C(=O)Nc2c(C)noc2C)C[C@H]1C`, 7.7% [at 0.56 µM].
In the case of `C[C@@H]1CN([C@H](C)CO)C(=O)c2cccc(NC(=O)Nc3ccc4c(c3)OCO4)c2O[C@H]1CN(C)Cc1ccccc1` it was 36.6% [at 0.26 µM].
Take `O=C(NCc1cccs1)c1cc2c(s1)-c1ccccc1OC2`: the max activity was 20.6% [at 8 µM].
Turning to `CCCOc1c(Br)cc(C2C3=C(CCCC3=O)N(CC)C3=C2C(=O)CCC3)cc1OC`, the max activity was -53.8% [at 16 µM].
Under `Cc1ccc(CN2CN(S(=O)(=O)c3cccs3)c3nc4ccccc4nc32)cc1` stands -38.8%; under `O=C(O)c1ccc(NCc2cccnc2)cc1`, 12.2%; under `C[C@@H]1CN([C@@H](C)CO)C(=O)c2c(c3ccccc3n2C)-c2ccccc2CO[C@@H]1CN(C)C(=O)Nc1ccc2c(c1)OCO2`, -11.1%.
For `C[C@@H]1CCCCO[C@@H](CN(C)S(=O)(=O)c2cn(C)cn2)[C@@H](C)CN([C@@H](C)CO)C(=O)c2cc(NC(=O)Nc3ccc4c(c3)OCO4)ccc2O1`, the max activity was 3.24% [at 30 µM].
Under `CC1CCN(c2ccc(C(=O)NCc3cccs3)cn2)CC1` stands 20.2% [at 8 µM].
